Source: PubChem BioAssay (EPA / NIEHS)
Activity calls are given as the source filed them. Rule for the calls: active = hit-call score of the fitted dose curve at least 0.9, where 1 is the maximum; inactive = score below 0.9.

How the values were obtained:
Conditions in all cases: mRNA level, 48 h; actives raise or lower the signal
[1] = read-out: Lipoprotein lipase (LPL), LPL (gene 4023); test: LTEA_HepaRG_LPL: Life Technologies and Expression Analysis (LTEA) Assay for Lipoprotein lipase (LPL) using HepaRG (AID 2283515)
In short: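 Read-out is LPL transcript level by qRT-PCR, normalized to three housekeeping genes and fitted bidirectionally against the DMSO control. Human HepaRG cells received chemicals for 48 h at up to 100 uM.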

[2] = read-out: MicroRNA 122 (MIR122), gene 406906; test: LTEA_HepaRG_MIR122: Life Technologies and Expression Analysis (LTEA) Assay for MicroRNA 122 (MIR122) using HepaRG (AID 2283516); note: the transcript read is the microRNA miR-122
In short: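 HepaRG plated 48 h, switched to serum-free induction medium, then treated in duplicate for 48 h (100 uM top, half-log steps, 0.5% DMSO vehicle). RNA isolated, qRT-PCR performed, concentration-response fitted both directions relative to DMSO.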

[3] = read-out: matrix metalloproteinase-10 (MMP10), MMP10 (gene 4319); test: LTEA_HepaRG_MMP10: Life Technologies and Expression Analysis (LTEA) Assay for matrix metalloproteinase-10 (MMP10) using HepaRG (AID 2283517)
In short: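 Gain or loss of MMP10 mRNA is fitted relative to the 0.5% DMSO vehicle. The human hepatic line HepaRG receives a 48-hour serum-free exposure, in duplicate, with a maximum concentration of 100 uM.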

MYC, MYC (gene 4609) = test: LTEA_HepaRG_MYC: Life Technologies and Expression Analysis (LTEA) Assay for MYC using HepaRG (AID 2283518)
In short: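 Expression changes were scored by TaqMan qRT-PCR with ACTB, GAPDH and POLR2A normalization. Cultures in serum-free induction medium received duplicate 8-point concentration series, highest 100 uM, for 48 h; DMSO (0.5%) served as baseline.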

[4] = read-out: Paternally Expressed 10 (PEG10), PEG10 (gene 23089); test: LTEA_HepaRG_PEG10: Life Technologies and Expression Analysis (LTEA) Assay for Paternally Expressed 10 (PEG10) using HepaRG (AID 2283520)
In short: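 HepaRG, 48 h post-plating → serum-free induction medium → 48 h chemical exposure (duplicate, 8-pt, max 100 uM, half-log, 0.5% DMSO) → lysis in RLT → TaqMan qRT-PCR for PEG10, ACTB/GAPDH/POLR2A normalisation.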

[5] = read-out: Protein phosphatase 2A (PPP2R4), PTPA (gene 5524); test: LTEA_HepaRG_PPP2R4: Life Technologies and Expression Analysis (LTEA) Assay for Protein phosphatase 2A (PPP2R4) using HepaRG (AID 2283522)
In short: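 Readout is PPP2R4 transcript level by microfluidic qRT-PCR after 48 h chemical treatment of human HepaRG liver cells. Concentrations spanned 100 uM downward in half-log steps; gain or loss of signal was fitted relative to DMSO.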

[6] = read-out: Phosphatase and tensin (PTEN), PTEN (gene 5728); test: LTEA_HepaRG_PTEN: Life Technologies and Expression Analysis (LTEA) Assay for Phosphatase and tensin (PTEN) using HepaRG (AID 2283523)
In short: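 Read-out is PTEN transcript level by multiplexed TaqMan qRT-PCR after 48 h chemical treatment of human HepaRG cultures in serum-free induction medium. Concentrations spanned 100 uM downward in half-log steps, 0.5% DMSO throughout; activity fitted in both directions against vehicle.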

[7] = read-out: solute carrier (SLC22A1), SLC22A1 (gene 6580); test: LTEA_HepaRG_SLC22A1: Life Technologies and Expression Analysis (LTEA) Assay for solute carrier (SLC22A1) using HepaRG (AID 2283524);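 for AC50: differentiated human HepaRG liver cells in serum-free induction medium; TaqMan qRT-PCR normalized to ACTB GAPDH and POLR2A housekeeping genes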
In short: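 HepaRG (human liver line), 48 h dosing in serum-free induction medium; 8 conc., half-log down from 100 uM, 0.5% DMSO vehicle, duplicates. Endpoint: SLC22A1 mRNA, qRT-PCR, housekeeping-normalized; gain/loss fit vs DMSO.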

[8] = read-out: Pyruvate Dehydrogenase Kinase 4 (PDK4), PDK4 (gene 5166); test: LTEA_HepaRG_PDK4: Life Technologies and Expression Analysis (LTEA) Assay for Pyruvate Dehydrogenase Kinase 4 (PDK4) using HepaRG (AID 2283525)
In short: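 In this multiplexed human HepaRG expression assay, cells are treated 48 h with test chemicals across an eight-point range starting at 100 uM. PDK4 mRNA changes, normalized to ACTB/GAPDH/POLR2A, are fitted in both directions relative to vehicle.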

[9] = read-out: NAD(P)H dehydrogenase [quinone] 1 (NQO1), NQO1 (gene 1728); test: LTEA_HepaRG_NQO1: Life Technologies and Expression Analysis (LTEA) Assay for NAD(P)H dehydrogenase [quinone] 1 (NQO1) using HepaRG (AID 2283526)
In short: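 HepaRG, 48 h post-plating → serum-free induction medium → test chemical 48 h (duplicate, 100 uM top, half-log x8, 0.5% DMSO) → RNA isolation → qRT-PCR, ACTB/GAPDH/POLR2A normalization; bidirectional curve fit vs DMSO baseline.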

[10] = read-out: Nuclear factor erythroid 2-related factor 2 (Homo sapiens) (UniProt Q16236); test: LTEA_HepaRG_NFE2L2: Life Technologies and Expression Analysis (LTEA) Assay for Nuclear factor erythroid 2-related factor 2 (NFE2L2) Transcription Factor using HepaRG (AID 2283527);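 note: TaqMan qRT-PCR transcript level normalised to ACTB GAPDH and POLR2A housekeeping genes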
In short: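 Transcript level of NFE2L2 is the read-out, measured by microfluidic TaqMan qRT-PCR and normalized to three housekeeping genes. Human HepaRG cultures received test chemical for 48 h at up to 100 uM in half-log steps. Gain or loss of signal is fitted relative to 0.5% DMSO.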

[11] = read-out: succinate dehydrogenase complex iron sulfur subunit B (SDHB), SDHB (gene 6390); test: LTEA_HepaRG_SDHB: Life Technologies and Expression Analysis (LTEA) Assay for succinate dehydrogenase complex iron sulfur subunit B (SDHB) using HepaRG (AID 2283528)
In short: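 HepaRG cells (~100,000/well, plated 48 h) exposed in duplicate for 48 h in serum-free induction medium to 8-point half-log series from 100 uM in 0.5% DMSO; mRNA by qRT-PCR normalised to ACTB, GAPDH, POLR2A; bidirectional fit versus DMSO.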

[12] = read-out: Signal transducer and activator of transcription 3 (Homo sapiens) (UniProt P40763); test: LTEA_HepaRG_STAT3: Life Technologies and Expression Analysis (LTEA) Assay for Signal transducer and activator of transcription (STAT3) using HepaRG (AID 2283529)
In short: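 Read-out is STAT3 mRNA level by qRT-PCR, normalized to three housekeeping genes, in human HepaRG liver cells treated for 48 h. Concentrations ran from 100 uM downward in half-log steps; curves were fitted for gain or loss relative to 0.5% DMSO.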

[13] = read-out: sulfotransferase 2A1 (SULT2A1), SULT2A1 (gene 6822); test: LTEA_HepaRG_SULT2A1: Life Technologies and Expression Analysis (LTEA) Assay for sulfotransferase 2A1 (SULT2A1) using HepaRG (AID 2283531)
In short: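 Gene-expression endpoint in a human liver cell line: SULT2A1 mRNA change after 48 h chemical treatment, curves fitted in both directions relative to 0.5% DMSO vehicle. Concentrations spanned eight half-log steps from 100 uM.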

[14] = read-out: Transforming Growth Factor (TGFA), TGFA (gene 7039); test: LTEA_HepaRG_TGFA: Life Technologies and Expression Analysis (LTEA) Assay for Transforming Growth Factor (TGFA) using HepaRG (AID 2283532)
In short: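 HepaRG (human liver line), 48 h exposure, 8 conc. half-log down from 100 uM, 0.5% DMSO vehicle, duplicates; serum-free induction medium. TGFA mRNA by TaqMan qRT-PCR, ACTB/GAPDH/POLR2A normalization; gain/loss fit vs DMSO.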

[15] = read-out: Transforming Growth Factor (TGFB1), TGFB1 (gene 7040); test: LTEA_HepaRG_TGFB1: Life Technologies and Expression Analysis (LTEA) Assay for Transforming Growth Factor (TGFB1) Transporter using HepaRG (AID 2283533)
In short: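 Eight-point concentration-response (max 100 uM, half-log) in HepaRG under serum-free induction conditions, 48 h. TGFB1 mRNA by qRT-PCR, housekeeping-normalized.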

TIMP1, TIMP1 (gene 7076) = test: LTEA_HepaRG_TIMP1: Life Technologies and Expression Analysis (LTEA) Assay for TIMP1 using HepaRG (AID 2283534);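 note: TaqMan qRT-PCR signal normalized to ACTB GAPDH and POLR2A housekeeping genes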
In short: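 TIMP1 induction or repression in HepaRG cells after 48 h chemical exposure (eight concentrations, highest 100 uM), assessed by normalized qRT-PCR with bidirectional fitting to DMSO controls.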

[16] = read-out: Tumor necrosis factor receptor 1 (TNFRSF1A), TNFRSF1A (gene 7132); test: LTEA_HepaRG_TNFRSF1A: Life Technologies and Expression Analysis (LTEA) Assay for Tumor necrosis factor receptor 1 (TNFRSF1A) using HepaRG (AID 2283535)
In short: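 Assay uses 48 h chemical treatment of differentiated HepaRG monolayers, tested in duplicate at eight concentrations from 100 uM downward in 0.5% DMSO. mRNA is normalized to ACTB, GAPDH and POLR2A, with induction or suppression fitted relative to vehicle.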

[17] = read-out: matrix metalloproteinase-3 (MMP3), MMP3 (gene 4314); test: LTEA_HepaRG_MMP3: Life Technologies and Expression Analysis (LTEA) Assay for matrix metalloproteinase-3 (MMP3) using HepaRG (AID 2283519)
In short: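 HepaRG, human; 48 h dosing, 8 conc. (max 100 uM, half-log), duplicate, 0.5% DMSO. Readout: MMP3 transcript by Fluidigm TaqMan qRT-PCR, ACTB/GAPDH/POLR2A-normalised. Gain or loss fitted vs DMSO.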

[18] = read-out: solute carrier (SLCO1B1), SLCO1B1 (gene 10599); test: LTEA_HepaRG_SLCO1B1: Life Technologies and Expression Analysis (LTEA) Assay for solute carrier (SLCO1B1) using HepaRG (AID 2283530)
In short: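 Human HepaRG cultures treated for 48 h with an eight-concentration half-log series topping at 100 uM; SLCO1B1 measured by qRT-PCR and fitted bidirectionally relative to DMSO.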

Measured: AC50

Sequence of Signal transducer and activator of transcription 3 (Homo sapiens) (P40763 whole entry, looked up): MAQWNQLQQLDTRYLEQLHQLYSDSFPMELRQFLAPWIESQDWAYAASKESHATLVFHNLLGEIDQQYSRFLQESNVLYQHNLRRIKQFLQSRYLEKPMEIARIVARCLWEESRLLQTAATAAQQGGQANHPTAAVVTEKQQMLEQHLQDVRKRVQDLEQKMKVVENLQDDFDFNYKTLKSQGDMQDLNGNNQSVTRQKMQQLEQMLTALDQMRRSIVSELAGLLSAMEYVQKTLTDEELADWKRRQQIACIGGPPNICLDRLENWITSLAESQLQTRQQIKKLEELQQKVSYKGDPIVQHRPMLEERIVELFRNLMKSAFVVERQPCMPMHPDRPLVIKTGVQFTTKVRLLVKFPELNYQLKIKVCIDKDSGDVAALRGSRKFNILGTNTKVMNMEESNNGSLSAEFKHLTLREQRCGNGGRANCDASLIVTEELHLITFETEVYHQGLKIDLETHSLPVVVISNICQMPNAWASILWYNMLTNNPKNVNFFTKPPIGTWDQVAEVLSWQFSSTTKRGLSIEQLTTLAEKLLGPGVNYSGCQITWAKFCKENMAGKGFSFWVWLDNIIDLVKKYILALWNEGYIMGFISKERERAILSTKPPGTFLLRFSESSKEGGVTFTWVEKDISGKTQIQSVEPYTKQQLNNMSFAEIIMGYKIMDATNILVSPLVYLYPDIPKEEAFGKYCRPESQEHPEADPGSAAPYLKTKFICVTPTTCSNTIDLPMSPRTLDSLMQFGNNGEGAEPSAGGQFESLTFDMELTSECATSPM
Sequence of Nuclear factor erythroid 2-related factor 2 (Homo sapiens) (Q16236 whole entry, looked up): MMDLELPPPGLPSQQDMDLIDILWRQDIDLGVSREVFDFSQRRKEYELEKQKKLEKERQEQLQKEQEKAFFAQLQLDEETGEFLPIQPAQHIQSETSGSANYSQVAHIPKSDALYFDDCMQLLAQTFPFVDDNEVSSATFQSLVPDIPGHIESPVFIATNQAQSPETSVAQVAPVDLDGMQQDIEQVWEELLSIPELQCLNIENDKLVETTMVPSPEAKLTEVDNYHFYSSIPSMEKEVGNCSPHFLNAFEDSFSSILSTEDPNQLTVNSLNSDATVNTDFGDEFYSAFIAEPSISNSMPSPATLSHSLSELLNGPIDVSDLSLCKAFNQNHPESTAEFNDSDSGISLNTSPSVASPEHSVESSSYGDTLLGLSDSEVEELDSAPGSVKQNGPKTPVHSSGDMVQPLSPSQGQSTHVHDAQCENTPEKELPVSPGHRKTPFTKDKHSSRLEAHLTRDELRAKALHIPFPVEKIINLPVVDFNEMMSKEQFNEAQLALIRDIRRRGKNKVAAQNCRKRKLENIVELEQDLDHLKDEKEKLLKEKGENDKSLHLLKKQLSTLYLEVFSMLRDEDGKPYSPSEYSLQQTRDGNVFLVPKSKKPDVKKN

CC(C)(C)[C@@H](O)[C@@H](Cc1ccc(Cl)cc1)n1cncn1
active: [1] 16.5 µM
not listed: [17] | [18]
inactive: all other assays above

CCOC(=O)COc1cc(-n2ncc(C(F)(F)F)c(C)c2=O)c(F)cc1Cl
not listed: [5] | TIMP1, TIMP1 (gene 7076)
inactive: all other assays above

CCOC(=O)C(C)Oc1ccc(Oc2nc3ccc(Cl)cc3o2)cc1 (stereo not given)
active: [7] 9.92 µM
not listed: [5] | TIMP1, TIMP1 (gene 7076)
inactive: all other assays above

O=C(Nc1ccc([N+](=O)[O-])cc1Cl)c1cc(Cl)ccc1O
active: [3] 3.43 µM | MYC, MYC (gene 4609) 2.28 µM | [17] 4.24 µM | [4] 1.99 µM | [6] 4.53 µM | [7] 5.5 µM | [8] 4.31 µM | [9] 13.4 µM | [11] 2.68 µM | [12] 2.9 µM | [18] 3.28 µM | [13] 5.12 µM | [14] 1.93 µM | [15] 3.95 µM | [16] 10.1 µM
inactive: [1] | [2] | [10]

O=C(c1ccc(O)cc1O)c1ccc(O)cc1O
not listed: [5] | TIMP1, TIMP1 (gene 7076)
inactive: all other assays above

COC(=O)c1ccc(I)cc1S(=O)(=O)NC(=O)Nc1nc(C)nc(OC)n1
not listed: [5] | [12] | TIMP1, TIMP1 (gene 7076)
inactive: all other assays above

C#C[C@]1(O)CC[C@H]2[C@@H]3CCC4=CC(=O)CC[C@@H]4[C@H]3CC[C@@]21CC
active: [4] 2.38 µM | [8] 0.442 µM | [18] 0.0325 µM
not listed: [5] | TIMP1, TIMP1 (gene 7076)
inactive: all other assays above
